# Results from PubChem BioAssay (NCI).
# This is part of a sample that, as a whole, favours compounds with a hit. Of some 79,000 tested, about 15% had one in any assay. Values without a mark were called inactive. Calls of active or inactive are those of the source. Rule as the data show it: active = growth inhibition above about 70%; inactive = the rest.
# Legend:
# [1] = NCI Yeast Anticancer Drug Screen. Data for the rad50 strain (AID 155);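 also: 0% = growth of vehicle-only cultures of the same strain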; conditions: S. cerevisiae rad50 strain growth inhibition, active compounds read high
# Procedure, shortened: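 Cells are treated with compound, grown, and their growth is then scored against vehicle-only cultures of the same repair-deficient yeast strain.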
# [2] = NCI Yeast Anticancer Drug Screen. Data for the mec2-1 strain (AID 157); conditions: S. cerevisiae mec2-1 strain, active compounds read high
# Procedure, shortened: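 Using mec2-1 yeast: add compound, measure growth, express inhibition versus vehicle-treated cultures.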
# [3] = NCI Yeast Anticancer Drug Screen. Data for the sgs1 mgt1 strain (AID 161);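 also: 0% = growth of cultures given vehicle only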; conditions: S. cerevisiae sgs1 mgt1 strain, active compounds read high
# Procedure, shortened: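 Yeast cells carrying a defined DNA-repair defect were exposed to test compounds. Growth inhibition was measured relative to vehicle-treated controls.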
# [4] = NCI Yeast Anticancer Drug Screen. Data for the cln2 rad14 strain (AID 165);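 also: 0% = growth equal to vehicle treated cultures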; conditions: S. cerevisiae cln2 rad14 strain, active compounds read high
# Procedure, shortened: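 Yeast strain cln2 rad14, bearing defects in cell cycle control and DNA repair, serves as the test system; values reflect growth inhibition compared with vehicle.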
# [5] = NCI Yeast Anticancer Drug Screen. Data for the bub3 strain (AID 167); conditions: S. cerevisiae bub3 mutant strain, active compounds read high
# Procedure, shortened: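 Part of a panel of yeast mutants defective in DNA damage repair or cell cycle regulation. Each strain is grown with compound, and inhibition is calculated relative to solvent-treated cultures.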
# [6] = NCI Yeast Anticancer Drug Screen. Data for the mlh1 rad18 strain (AID 175); conditions: S. cerevisiae mlh1 rad18 strain growth inhibition, active compounds read high
# Procedure, shortened: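 Steps: expose repair-defective yeast to compound; measure growth; express inhibition against vehicle-treated controls.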
# [7] = at 5.0 µM (retest, dose inferred, filed as 0.5)
# [8] = at 50.0 µM (retest, dose inferred, filed as 5.0)
SMILES,"growth inhibition [1, 7]","growth inhibition [1, 8]",growth inhibition ([1]; at 50.0 µM),"growth inhibition [2, 7]","growth inhibition [2, 8]",growth inhibition ([2]; at 50.0 µM),"growth inhibition [3, 7]","growth inhibition [3, 8]",growth inhibition ([3]; at 50.0 µM),"growth inhibition [4, 7]","growth inhibition [4, 8]",growth inhibition ([4]; at 50.0 µM),"growth inhibition [5, 7]","growth inhibition [5, 8]",growth inhibition ([5]; at 50.0 µM),"growth inhibition [6, 7]","growth inhibition [6, 8]",growth inhibition ([6]; at 50.0 µM)
CCOC(=O)CC1C(=O)N(c2nc(-c3ccc(Br)cc3)cs2)N=C1C (stereo not given),2%,2%,43.5%,2%,37%,23.1%,3%,7%,60.7%,-2%,-9%,32.3%,-23%,-8%,4.05%,2%,-19%,75.8% (active)
CSCS(=O)C[C@H](CO)NC(=O)/C=C/c1c(C)[nH]c(=O)[nH]c1=O (stereo not given in full),26%,98% (active),84.5% (active),26%,86% (active),78.6% (active),25%,98% (active),83% (active),32%,95% (active),62.7%,5%,98% (active),88.7% (active),25%,98% (active),85.1% (active)
CCC(CC)(c1ccc(C)cc1)c1ccc(C)cc1,-12%,99% (active),99.5% (active),-10%,99% (active),99.2% (active),-6%,99% (active),98.8% (active),-80%,99% (active),77.2% (active),22%,-55%,92.3% (active),7%,99% (active),99.6% (active)
COc1ccccc1/C=C1\NC(=S)N(/C=C2\C(=O)Oc3ccccc3C2=O)C1=O,8%,32%,73.2% (active),-7%,25%,29.9%,-6%,38%,73% (active),-9%,47%,64.7%,-27%,37%,79.1% (active),9%,50%,85.9% (active)
c1ccc2c(c1)ccc1ncccc12,8%,70% (active),81.8% (active),3%,23%,3.15%,0%,38%,47.6%,2%,10%,-12.2%,6%,62%,46.9%,6%,43%,64.8%
CC1(c2ccc(S(=O)(=O)c3ccccc3)cc2)OC(=O)C=CC1=O (stereo not given),82% (active),100% (active),99.2% (active),92% (active),99% (active),99.5% (active),94% (active),99% (active),99.5% (active),44%,98% (active),99.2% (active),94% (active),99% (active),99.5% (active),97% (active),99% (active),99.5% (active)
CCOC(=O)C(CCOC)C(=O)OCC,4%,81% (active),73.3% (active),0%,30%,70.9% (active),1%,46%,43.9%,3%,65%,41.8%,1%,48%,95.7% (active),5%,72% (active),43.6%
CCOC(=O)C(=O)CC1=Nc2ccccc2SC(c2cccc(C)c2)C1 (stereo not given),2%,81% (active),91.9% (active),-1%,98% (active),92.9% (active),7%,98% (active),99.2% (active),-2%,86% (active),50%,12%,98% (active),99.1% (active),2%,97% (active),97.5% (active)
Clc1ccc2nc3c(c(N4CCCCC4)c2c1)CCCC3,7%,99% (active),98.8% (active),4%,99% (active),99.2% (active),13%,99% (active),99.4% (active),2%,99% (active),99.2% (active),0%,99% (active),97% (active),11%,98% (active),99.2% (active)
OC(COc1ccc(Cl)cc1)COc1ccc(Cl)cc1,0%,92% (active),98.4% (active),-3%,91% (active),99.4% (active),-3%,86% (active),99.4% (active),-19%,86% (active),99% (active),-8%,92% (active),99.5% (active),0%,93% (active),99.3% (active)
